In the supplement of paper PMC10849652:
The full data set covers some 8,800 targets. This sample favours those with a hit. About 0.5% of all pairs of compound and target were hits.

Tests used:
Test in all cases: log2 fold change, soluble protein after heating vs DMSO (PISA); higher = thermal stabilisation; K562 lysate, 10 uM; active = over 0.2 and 3.5 SD of the protein, either way, in both replicates (recomputed)
lapatinib = compound: CS(=O)(=O)CCNCc1ccc(-c2ccc3ncnc(Nc4ccc(OCc5cccc(F)c5)c(Cl)c4)c3c2)o1 [lapatinib]
Outline: (§1)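 K562 pellets were dounce-homogenised in PBS pH 7.4 containing 1 mM MgCl2, and the crude extract, at 1 mg/mL protein, was exposed to 10 μM compound for 30 min. Aliquots were heated for 3 min across 48°C-58°C, pooled, brought to 0.5% NP-40 at 4°C and spun at 21,000xg for 90 min, with the supernatant taken as soluble protein. TMTpro 16plex LC-MS/MS with equalised channel sums quantified that protein. Values are log-two fold changes in thermal stability relative to solvent controls, taken from duplicates.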

pictilisib = compound: CS(=O)(=O)N1CCN(Cc2cc3nc(-c4cccc5[nH]ncc45)nc(N4CCOCC4)c3s2)CC1 [pictilisib]
Outline: as §1

crizotinib = compound: C[C@@H](Oc1cc(-c2cnn(C3CCNCC3)c2)cnc1N)c1c(Cl)ccc(F)c1Cl [crizotinib]
Outline: as §1

[1] = compound: C[C@H](C1=CC=C(C=C1)C(=O)NC2=C3C=CNC3=NC=C2)N
Outline: as §1

duvelisib = compound: C[C@H](Nc1ncnc2nc[nH]c12)c1cc2cccc(Cl)c2c(=O)n1-c1ccccc1 [duvelisib]
Outline: as §1

gandotinib = compound: Cc1cc(Nc2cc(CN3CCOCC3)c3nc(C)c(Cc4ccc(Cl)cc4F)n3n2)n[nH]1 [gandotinib]
Outline: as §1

tozasertib = compound: Cc1cc(Nc2cc(N3CCN(C)CC3)nc(Sc3ccc(NC(=O)C4CC4)cc3)n2)n[nH]1 [tozasertib]
Outline: as §1

doramapimod = compound: Cc1ccc(-n2nc(C(C)(C)C)cc2NC(=O)Nc2ccc(OCCN3CCOCC3)c3ccccc23)cc1 [doramapimod]
Outline: as §1

bafetinib = compound: Cc1ccc(NC(=O)c2ccc(CN3CC[C@H](N(C)C)C3)c(C(F)(F)F)c2)cc1Nc1nccc(-c2cncnc2)n1 [bafetinib]
Outline: as §1

[2] = compound: Cc1cccc(CC(=O)N2CCc3c2ccc(-c2cn(C)c4ncnc(N)c24)c3F)n1
Outline: as §1

Measured: log2 fold change

SBF1 isoform 4 (UniProt O95248)
inactive: lapatinib -0.029 | pictilisib -0.075 | crizotinib 0.088 | [1] 0.07 | duvelisib -0.039 | gandotinib -0.066 | tozasertib 0 | doramapimod -0.004 | bafetinib -0.061 | [2] 0.006

RALGAPA1 isoform 6 (UniProt Q6GYQ0)
Sequence of UniProt Q6GYQ0 (Q6GYQ0 whole entry, looked up): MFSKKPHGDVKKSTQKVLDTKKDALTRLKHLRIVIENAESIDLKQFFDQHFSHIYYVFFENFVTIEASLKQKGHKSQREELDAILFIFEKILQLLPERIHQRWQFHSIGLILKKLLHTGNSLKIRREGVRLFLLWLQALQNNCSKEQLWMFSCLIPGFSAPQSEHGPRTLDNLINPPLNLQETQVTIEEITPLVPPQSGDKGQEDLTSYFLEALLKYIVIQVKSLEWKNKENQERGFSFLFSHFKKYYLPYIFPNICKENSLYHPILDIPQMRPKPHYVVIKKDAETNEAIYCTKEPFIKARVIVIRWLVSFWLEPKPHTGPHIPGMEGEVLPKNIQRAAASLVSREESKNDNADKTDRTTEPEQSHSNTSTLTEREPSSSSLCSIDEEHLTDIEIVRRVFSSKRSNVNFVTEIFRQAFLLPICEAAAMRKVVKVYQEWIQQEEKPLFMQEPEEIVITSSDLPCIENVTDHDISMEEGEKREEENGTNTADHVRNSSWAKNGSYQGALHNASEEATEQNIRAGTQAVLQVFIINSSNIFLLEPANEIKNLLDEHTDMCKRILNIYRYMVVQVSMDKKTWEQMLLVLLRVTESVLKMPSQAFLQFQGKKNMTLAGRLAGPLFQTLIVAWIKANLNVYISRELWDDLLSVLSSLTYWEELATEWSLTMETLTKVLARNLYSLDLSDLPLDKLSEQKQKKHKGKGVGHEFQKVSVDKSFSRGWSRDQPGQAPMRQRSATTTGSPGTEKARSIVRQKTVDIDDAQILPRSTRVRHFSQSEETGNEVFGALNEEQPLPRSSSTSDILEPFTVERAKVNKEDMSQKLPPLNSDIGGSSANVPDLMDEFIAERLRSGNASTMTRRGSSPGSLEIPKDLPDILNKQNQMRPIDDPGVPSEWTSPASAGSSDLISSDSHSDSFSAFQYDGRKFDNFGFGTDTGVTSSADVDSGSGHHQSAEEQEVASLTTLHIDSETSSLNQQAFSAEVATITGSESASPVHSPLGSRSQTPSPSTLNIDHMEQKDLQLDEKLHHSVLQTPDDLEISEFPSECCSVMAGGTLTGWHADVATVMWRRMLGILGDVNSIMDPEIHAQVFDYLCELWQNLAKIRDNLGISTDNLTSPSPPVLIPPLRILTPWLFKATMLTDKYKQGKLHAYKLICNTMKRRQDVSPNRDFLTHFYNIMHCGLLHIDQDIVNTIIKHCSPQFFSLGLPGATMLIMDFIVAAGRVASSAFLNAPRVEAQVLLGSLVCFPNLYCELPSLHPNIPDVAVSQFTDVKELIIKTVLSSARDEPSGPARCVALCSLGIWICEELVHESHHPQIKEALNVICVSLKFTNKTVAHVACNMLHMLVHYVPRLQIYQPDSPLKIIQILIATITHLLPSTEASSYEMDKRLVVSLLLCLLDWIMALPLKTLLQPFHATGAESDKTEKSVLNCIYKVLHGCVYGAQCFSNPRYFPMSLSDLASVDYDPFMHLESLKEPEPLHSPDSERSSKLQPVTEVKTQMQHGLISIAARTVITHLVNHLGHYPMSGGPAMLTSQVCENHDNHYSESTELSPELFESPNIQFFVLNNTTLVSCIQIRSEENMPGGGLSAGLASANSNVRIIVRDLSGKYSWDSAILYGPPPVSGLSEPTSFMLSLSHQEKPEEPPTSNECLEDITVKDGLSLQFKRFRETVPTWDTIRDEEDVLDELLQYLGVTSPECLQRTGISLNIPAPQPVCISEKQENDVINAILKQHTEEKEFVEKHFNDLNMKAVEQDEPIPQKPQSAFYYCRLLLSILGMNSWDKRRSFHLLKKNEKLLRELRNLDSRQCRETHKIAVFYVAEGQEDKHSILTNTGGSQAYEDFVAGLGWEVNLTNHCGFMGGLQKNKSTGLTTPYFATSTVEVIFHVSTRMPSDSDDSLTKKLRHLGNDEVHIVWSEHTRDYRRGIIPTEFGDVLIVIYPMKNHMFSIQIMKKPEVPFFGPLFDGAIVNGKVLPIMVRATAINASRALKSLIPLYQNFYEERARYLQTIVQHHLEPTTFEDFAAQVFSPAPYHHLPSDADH
active: [1] -0.28
inactive: lapatinib -0.075 | pictilisib -0.157 | crizotinib 0.036 | duvelisib 0.074 | gandotinib 0.257 | tozasertib -0.006 | doramapimod 0.062 | bafetinib -0.026 | [2] 0.321

RPS6KA1 (UniProt Q15418)
inactive: lapatinib -0.067 | pictilisib 0.08 | crizotinib -0.043 | [1] 0.007 | duvelisib 0.008 | gandotinib 0.05 | tozasertib 0.165 | doramapimod -0.039 | bafetinib -0.135 | [2] -0.172

RSU1 (UniProt Q15404)
active: [1] 0.329
inactive: lapatinib 0.001 | pictilisib 0.045 | crizotinib 0.07 | duvelisib 0.007 | gandotinib -0.116 | tozasertib 0.015 | doramapimod -0.045 | bafetinib 0.039 | [2] -0.135

RDH10 (UniProt Q8IZV5)
inactive: lapatinib 0.004 | pictilisib -0.035 | crizotinib 0.062 | [1] -0.039 | duvelisib 0.022 | gandotinib 0.055 | tozasertib -0.032 | doramapimod -0.012 | bafetinib 0.001 | [2] 0.043

SCO1 (UniProt O75880)
inactive: lapatinib 0.021 | pictilisib -0.046 | crizotinib -0.046 | [1] -0.022 | duvelisib -0.014 | gandotinib 0.047 | tozasertib 0.01 | doramapimod 0.026 | bafetinib 0.048 | [2] 0.073

RBMX (UniProt P38159)
inactive: lapatinib 0.002 | pictilisib 0.012 | crizotinib 0.022 | [1] 0.011 | duvelisib 0.033 | gandotinib -0.003 | tozasertib 0.013 | doramapimod 0.008 | bafetinib 0.068 | [2] 0.022

REEP6 (UniProt Q96HR9)
inactive: lapatinib 0.066 | pictilisib 0.047 | crizotinib -0.04 | [1] -0.269 | duvelisib -0.006 | gandotinib 0.056 | tozasertib 0.097 | doramapimod 0.052 | bafetinib -0.031 | [2] 0.078

REXO4 (UniProt Q9GZR2)
inactive: lapatinib 0 | pictilisib -0.128 | crizotinib 0.017 | duvelisib -0.003 | gandotinib -0.169 | tozasertib -0.017 | doramapimod -0.056 | bafetinib -0.06 | [2] -0.139
active: [1] 0.349

RNF149 (UniProt Q8NC42)
inactive: lapatinib 0.073 | pictilisib -0.025 | crizotinib -0.006 | [1] -0.039 | duvelisib -0.025 | gandotinib -0.026 | doramapimod -0.099 | bafetinib -0.105 | [2] -0.013

SAMD4A (UniProt Q9UPU9)
inactive: lapatinib 0.282 | pictilisib 0.047 | crizotinib -0.041 | [1] -0.064 | duvelisib -0.046 | gandotinib -0.036 | tozasertib 0.088 | doramapimod 0.019 | bafetinib -0.215 | [2] 0.101

RBM23 isoform 2 (UniProt Q86U06)
Sequence of UniProt Q86U06 (Q86U06 whole entry, looked up): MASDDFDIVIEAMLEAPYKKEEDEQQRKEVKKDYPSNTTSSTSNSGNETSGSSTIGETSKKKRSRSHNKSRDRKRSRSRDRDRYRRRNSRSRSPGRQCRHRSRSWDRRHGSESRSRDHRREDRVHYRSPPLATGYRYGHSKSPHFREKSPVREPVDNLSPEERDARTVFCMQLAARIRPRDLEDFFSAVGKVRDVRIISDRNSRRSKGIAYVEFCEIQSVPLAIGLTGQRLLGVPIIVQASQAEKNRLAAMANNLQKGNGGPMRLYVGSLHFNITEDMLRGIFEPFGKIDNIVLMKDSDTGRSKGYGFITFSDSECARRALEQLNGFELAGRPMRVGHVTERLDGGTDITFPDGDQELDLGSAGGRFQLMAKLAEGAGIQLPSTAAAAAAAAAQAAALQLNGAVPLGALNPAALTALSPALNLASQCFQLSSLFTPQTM
inactive: lapatinib 0.056 | pictilisib -0.053 | crizotinib -0.076 | [1] 0.044 | duvelisib -0.008 | gandotinib 0.272 | tozasertib 0.053 | bafetinib -0.114 | [2] 0.083
active: doramapimod 0.489

RNASEH2B (UniProt Q5TBB1)
inactive: lapatinib 0.001 | pictilisib 0.039 | crizotinib -0.049 | [1] 0.126 | duvelisib 0.03 | gandotinib -0.126 | tozasertib 0.055 | doramapimod 0.041 | bafetinib 0.027 | [2] -0.064

SCML2 (UniProt Q9UQR0)
inactive: lapatinib 0.035 | pictilisib -0.027 | crizotinib -0.022 | [1] 0.034 | duvelisib 0.006 | gandotinib -0.045 | tozasertib 0.029 | doramapimod 0 | bafetinib -0.017 | [2] -0.014

SEC16A isoform 5 (UniProt O15027)
inactive: lapatinib -0.019 | pictilisib -0.044 | crizotinib 0.018 | [1] -0.039 | duvelisib -0.013 | gandotinib -0.014 | tozasertib -0.001 | doramapimod -0.002 | bafetinib 0.031 | [2] 0.029

RANBP6 (UniProt O60518)
Sequence of UniProt O60518 (O60518 whole entry, looked up): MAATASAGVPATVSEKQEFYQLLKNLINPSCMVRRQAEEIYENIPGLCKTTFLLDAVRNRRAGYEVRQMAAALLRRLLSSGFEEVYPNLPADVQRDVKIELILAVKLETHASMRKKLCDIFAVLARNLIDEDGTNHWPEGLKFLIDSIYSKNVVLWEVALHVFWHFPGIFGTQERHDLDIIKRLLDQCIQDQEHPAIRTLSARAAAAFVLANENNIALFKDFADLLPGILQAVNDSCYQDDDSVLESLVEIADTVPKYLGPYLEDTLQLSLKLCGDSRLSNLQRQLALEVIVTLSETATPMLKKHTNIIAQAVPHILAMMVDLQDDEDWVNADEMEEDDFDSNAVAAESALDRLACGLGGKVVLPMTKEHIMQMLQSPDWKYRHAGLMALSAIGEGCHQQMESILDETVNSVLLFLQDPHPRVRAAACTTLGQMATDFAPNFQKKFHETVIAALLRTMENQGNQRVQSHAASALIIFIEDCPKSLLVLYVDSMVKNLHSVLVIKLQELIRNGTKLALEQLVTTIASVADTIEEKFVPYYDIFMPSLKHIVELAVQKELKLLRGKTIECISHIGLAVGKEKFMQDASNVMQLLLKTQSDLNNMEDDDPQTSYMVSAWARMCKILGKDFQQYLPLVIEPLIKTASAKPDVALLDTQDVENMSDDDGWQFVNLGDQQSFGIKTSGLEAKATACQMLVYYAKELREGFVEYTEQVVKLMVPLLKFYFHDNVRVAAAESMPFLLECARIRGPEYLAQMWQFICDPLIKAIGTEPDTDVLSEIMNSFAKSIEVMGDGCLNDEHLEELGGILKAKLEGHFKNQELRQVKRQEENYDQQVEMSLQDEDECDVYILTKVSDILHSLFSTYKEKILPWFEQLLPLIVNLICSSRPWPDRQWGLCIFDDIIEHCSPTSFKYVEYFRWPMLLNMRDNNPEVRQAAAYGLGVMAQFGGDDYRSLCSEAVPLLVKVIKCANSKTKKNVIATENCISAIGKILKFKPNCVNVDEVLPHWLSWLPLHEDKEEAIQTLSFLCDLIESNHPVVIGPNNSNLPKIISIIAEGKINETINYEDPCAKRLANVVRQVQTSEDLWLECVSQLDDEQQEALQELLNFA
inactive: lapatinib -0.007 | pictilisib -0.005 | crizotinib -0.125 | [1] -0.067 | duvelisib 0.019 | gandotinib -0.01 | tozasertib 0.012 | doramapimod 0.039 | bafetinib 0.016 | [2] 0.148

RNF168 (UniProt Q8IYW5)
Sequence of UniProt Q8IYW5 (Q8IYW5 whole entry, looked up): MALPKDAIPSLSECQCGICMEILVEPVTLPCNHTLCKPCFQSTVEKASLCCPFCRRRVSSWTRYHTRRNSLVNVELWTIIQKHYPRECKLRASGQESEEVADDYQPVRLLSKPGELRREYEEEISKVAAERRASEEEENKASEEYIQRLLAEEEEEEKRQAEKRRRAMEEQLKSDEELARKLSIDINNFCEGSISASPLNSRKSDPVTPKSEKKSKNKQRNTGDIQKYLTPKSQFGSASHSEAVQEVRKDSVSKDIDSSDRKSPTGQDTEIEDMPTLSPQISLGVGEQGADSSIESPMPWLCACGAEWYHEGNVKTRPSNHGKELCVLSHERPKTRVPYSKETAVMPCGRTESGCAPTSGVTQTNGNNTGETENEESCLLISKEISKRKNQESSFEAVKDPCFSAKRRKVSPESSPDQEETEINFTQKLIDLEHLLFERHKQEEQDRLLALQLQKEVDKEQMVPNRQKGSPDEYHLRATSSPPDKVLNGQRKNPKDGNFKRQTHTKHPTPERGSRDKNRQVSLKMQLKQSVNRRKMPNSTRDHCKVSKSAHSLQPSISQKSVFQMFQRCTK
inactive: lapatinib -0.034 | pictilisib 0.063 | crizotinib 0.027 | [1] -0.015 | duvelisib 0.037 | gandotinib 0.002 | tozasertib -0.088 | doramapimod -0.008 | bafetinib -0.212 | [2] -0.036

RRAGA (UniProt Q7L523)
inactive: lapatinib 0 | pictilisib -0.06 | crizotinib -0.084 | [1] 0.075 | duvelisib 0.063 | gandotinib -0.035 | tozasertib -0.033 | doramapimod -0.058 | bafetinib -0.018 | [2] -0.02

SEH1L isoform 1 (UniProt Q96EE3)
inactive: lapatinib -0.03 | pictilisib -0.009 | crizotinib 0.01 | [1] -0.027 | duvelisib -0.049 | gandotinib 0.029 | tozasertib 0.011 | doramapimod 0.007 | bafetinib -0.085 | [2] 0.052

RDH14 (UniProt Q9HBH5)
inactive: lapatinib 0.082 | pictilisib -0.028 | crizotinib 0.009 | [1] -0.191 | duvelisib 0.002 | gandotinib 0.176 | tozasertib 0.043 | doramapimod 0 | bafetinib -0.005 | [2] 0.198

RAP1B (UniProt F5GZG1)
inactive: lapatinib 0.003 | pictilisib 0.02 | crizotinib -0.022 | [1] -0.313 | duvelisib 0.016 | gandotinib 0.127 | tozasertib 0.103 | doramapimod -0.115 | bafetinib -0.098 | [2] 0.201

RNF123 (UniProt Q5XPI4)
inactive: lapatinib -0.013 | pictilisib -0.029 | crizotinib -0.015 | [1] -0.04 | duvelisib -0.068 | gandotinib -0.122 | tozasertib 0.029 | doramapimod 0.039 | bafetinib -0.002 | [2] 0.011

RFC3 (UniProt P40938)
inactive: lapatinib -0.045 | pictilisib -0.009 | crizotinib -0.043 | [1] -0.072 | duvelisib 0.037 | gandotinib -0.039 | tozasertib 0.027 | doramapimod 0.016 | bafetinib -0.051 | [2] 0.1

SAR1A (UniProt Q9NR31)
active: doramapimod 0.504
inactive: lapatinib 0.101 | pictilisib 0.191 | crizotinib -0.056 | [1] 0.033 | duvelisib 0.002 | gandotinib 0.341 | tozasertib 0.027 | bafetinib -0.022 | [2] 0.156

RAPGEF4 (UniProt Q8WZA2)
inactive: lapatinib -0.061 | pictilisib 0.047 | crizotinib -0.24 | duvelisib 0.104 | gandotinib 0.38 | tozasertib -0.088 | doramapimod -0.041 | bafetinib -0.212 | [2] 0.543
active: [1] -0.804

RAD51C (UniProt O43502)
inactive: lapatinib -0.042 | pictilisib -0.023 | crizotinib -0.074 | [1] -0.006 | duvelisib 0.022 | gandotinib 0.065 | tozasertib -0.089 | doramapimod 0.074 | bafetinib -0.119 | [2] -0.044

RIOK2 (UniProt Q9BVS4)
inactive: lapatinib -0.032 | pictilisib 0.269 | crizotinib 0.047 | [1] -0.028 | duvelisib 0.016 | tozasertib -0.011 | doramapimod -0.028 | bafetinib 0.093 | [2] -0.012
active: gandotinib 0.829

RAD54L2 (UniProt Q9Y4B4)
inactive: lapatinib -0.209 | pictilisib -0.018 | crizotinib -0.037 | [1] -0.174 | duvelisib 0.026 | gandotinib -0.163 | tozasertib -0.166 | doramapimod -0.02 | bafetinib -0.095 | [2] 0.067

RAI14 isoform 2 (UniProt Q9P0K7)
inactive: lapatinib -0.026 | pictilisib -0.007 | crizotinib -0.014 | [1] 0 | duvelisib -0.025 | gandotinib -0.051 | tozasertib 0.009 | doramapimod 0 | bafetinib -0.029 | [2] 0.002

RASA2 (UniProt Q15283)
Sequence of UniProt Q15283 (Q15283 whole entry, looked up): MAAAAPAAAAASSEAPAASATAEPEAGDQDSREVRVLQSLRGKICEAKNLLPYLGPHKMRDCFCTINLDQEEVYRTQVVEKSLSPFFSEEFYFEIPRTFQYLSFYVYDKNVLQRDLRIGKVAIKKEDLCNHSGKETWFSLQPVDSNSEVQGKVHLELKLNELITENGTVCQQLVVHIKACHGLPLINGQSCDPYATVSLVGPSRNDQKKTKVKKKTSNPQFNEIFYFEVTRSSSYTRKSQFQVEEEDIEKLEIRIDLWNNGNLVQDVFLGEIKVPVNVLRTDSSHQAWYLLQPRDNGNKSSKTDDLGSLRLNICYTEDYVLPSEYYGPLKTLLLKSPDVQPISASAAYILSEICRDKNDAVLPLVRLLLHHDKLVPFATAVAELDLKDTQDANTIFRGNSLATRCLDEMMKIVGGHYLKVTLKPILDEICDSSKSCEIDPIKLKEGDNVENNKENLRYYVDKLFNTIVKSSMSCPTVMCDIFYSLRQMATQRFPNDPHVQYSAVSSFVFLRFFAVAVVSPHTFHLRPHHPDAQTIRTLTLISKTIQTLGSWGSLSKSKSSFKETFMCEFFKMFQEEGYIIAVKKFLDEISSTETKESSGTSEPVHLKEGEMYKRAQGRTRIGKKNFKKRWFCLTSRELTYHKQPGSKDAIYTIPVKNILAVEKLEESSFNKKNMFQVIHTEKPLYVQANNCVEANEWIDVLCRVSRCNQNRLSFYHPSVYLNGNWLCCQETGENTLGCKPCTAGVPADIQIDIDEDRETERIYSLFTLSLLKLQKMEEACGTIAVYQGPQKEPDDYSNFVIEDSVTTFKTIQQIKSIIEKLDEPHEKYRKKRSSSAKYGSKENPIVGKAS
inactive: lapatinib 0.026 | pictilisib -0.089 | crizotinib -0.014 | [1] -0.007 | duvelisib -0.045 | gandotinib -0.087 | tozasertib 0.013 | doramapimod 0.072 | bafetinib -0.078 | [2] 0.096
